Structures are written as SMILES. A number with no mark means an inactive call. For some of these results: Potency and affinity values are given separately. Active and inactive are the calls of the source. Unless noted, the rule behind the calls is not given here.

Test [1] in a line: antimalarial activity against Dd2 strain (AID 2302;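 active = growth inhibition above 50% at the single 2 µM test dose, taken to imply half-maximal potency below 2 µM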;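 note: 0% = DMSO untreated growth and 100% = chloroquine plus artemisinin killed control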). Particulars: P. falciparum Dd2 in RBCs, LDH growth readout, 72 h; at 2 µM; active compounds read high.
The nature of test [2]: human hepatoma cell viability loss – ATP luminescence, cytotoxicity control for P. falciparum antimalarial project, primary screen (AID 2303;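 active = inhibition above 50%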;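 note: 0% = DMSO wells and 100% = digitonin-killed cells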). Conditions: HepG2 viability, 24-48 h, at 10 µM, active compounds read high.
Test [3] deals with L-lactate dehydrogenase (Plasmodium falciparum (isolate CDC / Honduras)) (UniProt Q27743). The test is described as follows: PfLDH activity inhibition – cell lysate, 3D7 strain, counter-screen for P. falciparum growth inhibition project (AID 2304).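 Note: 0% = vehicle and 100% = reference inhibitor.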 Particulars: P. falciparum 3D7 crude extract, LDH APAD/NBT absorbance; at 2 µM; active compounds read high.
Test [4] in a line: inhibition of 3D7 malaria parasite growth – strain 3D7 (AID 2306).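 Note: 0% = DMSO wells and 100% = chloroquine plus artemisinin control wells.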 Conditions: P. falciparum 3D7 erythrocytic growth, LDH absorbance, 72 h; at 2 µM; active compounds read high.
In test [5] the target is Calcium-dependent protein kinase 1 (Plasmodium falciparum (isolate 3D7)) (UniProt P62344). Briefly: PfCDPK1 kinase inhibitors, biochemical, TCAMS library (AID 1159585; cut-off not given, nearly all actives have IC50 up to about 0.98 µM;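 note: inhibitors leave more ATP so luminescence rises with inhibition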). Particulars: recombinant PfCDPK1, Kinase-Glo ATP depletion luminescence.
Test [6] addresses Plasmodium falciparum protein kinase 6 (PK6, PF3D7_1337100) (UniProt Q8IDW1). The test is described as follows: PfPK6 kinase inhibitors, biochemical, TCAMS library (AID 1159586). Particulars: recombinant PfPK6, Kinase-Glo ATP depletion luminescence.
The target of test [7] is Protein kinase 7 (PK7), Plasmodium falciparum 3D7 (PF3D7_0213400) (UniProt Q7YTF7). The test is described as follows: inhibition of Plasmodium PK7 catalytic activity – biochemical, TCAMS antimalarial set, Kinase-Glo luminescence (AID 1159587). Particulars: recombinant PfPK7, Kinase-Glo ATP depletion luminescence.
For test [8], the target named is Calcium-dependent protein kinase 4 (Plasmodium falciparum (isolate 3D7)) (UniProt Q8IBS5). Briefly: PfCDPK4 kinase inhibitors, biochemical, TCAMS library (AID 1159588; cut-off not given, nearly all actives have IC50 up to about 0.91 µM). Particulars: recombinant PfCDPK4, Kinase-Glo ATP depletion luminescence.
Chain of Calcium-dependent protein kinase 4 (Plasmodium falciparum (isolate 3D7)) (Q8IBS5 whole entry, looked up): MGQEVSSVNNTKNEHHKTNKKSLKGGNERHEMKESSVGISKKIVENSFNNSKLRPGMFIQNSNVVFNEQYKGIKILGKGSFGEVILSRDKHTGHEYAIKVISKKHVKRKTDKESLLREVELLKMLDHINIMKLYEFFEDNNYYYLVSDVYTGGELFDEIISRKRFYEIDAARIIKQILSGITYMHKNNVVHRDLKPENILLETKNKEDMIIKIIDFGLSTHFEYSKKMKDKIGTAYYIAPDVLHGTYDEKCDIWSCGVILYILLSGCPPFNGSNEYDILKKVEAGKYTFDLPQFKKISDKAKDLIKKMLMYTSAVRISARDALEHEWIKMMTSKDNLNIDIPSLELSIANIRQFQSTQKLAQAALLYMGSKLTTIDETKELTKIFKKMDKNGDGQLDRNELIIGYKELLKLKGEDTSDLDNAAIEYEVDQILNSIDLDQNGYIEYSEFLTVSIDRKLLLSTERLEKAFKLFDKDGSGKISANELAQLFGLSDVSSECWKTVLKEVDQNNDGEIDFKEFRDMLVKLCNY

Chain of Calcium-dependent protein kinase 1 (Plasmodium falciparum (isolate 3D7)) (P62344 whole entry, looked up): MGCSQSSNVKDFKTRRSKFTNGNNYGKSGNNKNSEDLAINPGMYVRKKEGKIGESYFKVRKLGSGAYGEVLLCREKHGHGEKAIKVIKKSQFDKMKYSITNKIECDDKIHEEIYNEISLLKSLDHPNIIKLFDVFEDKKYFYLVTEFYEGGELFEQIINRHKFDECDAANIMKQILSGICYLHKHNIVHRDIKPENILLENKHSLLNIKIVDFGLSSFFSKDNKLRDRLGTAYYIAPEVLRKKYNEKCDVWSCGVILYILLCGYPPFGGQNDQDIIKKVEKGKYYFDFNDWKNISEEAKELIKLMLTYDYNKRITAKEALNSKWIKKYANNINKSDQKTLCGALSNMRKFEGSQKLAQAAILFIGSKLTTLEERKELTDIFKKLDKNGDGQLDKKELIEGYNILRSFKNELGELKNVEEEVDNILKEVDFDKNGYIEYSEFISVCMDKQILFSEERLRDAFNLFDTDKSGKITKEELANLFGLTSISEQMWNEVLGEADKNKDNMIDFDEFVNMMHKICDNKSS
Chain of Plasmodium falciparum protein kinase 6 (PK6, PF3D7_1337100) (Q8IDW1 1-305): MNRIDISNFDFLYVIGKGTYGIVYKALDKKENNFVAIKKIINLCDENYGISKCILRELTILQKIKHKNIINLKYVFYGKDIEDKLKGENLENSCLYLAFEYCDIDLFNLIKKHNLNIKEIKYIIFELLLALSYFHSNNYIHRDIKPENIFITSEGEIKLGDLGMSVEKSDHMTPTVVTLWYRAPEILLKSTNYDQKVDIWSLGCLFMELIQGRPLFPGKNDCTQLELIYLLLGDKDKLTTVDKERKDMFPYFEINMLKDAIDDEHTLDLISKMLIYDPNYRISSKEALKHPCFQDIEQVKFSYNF
Chain of L-lactate dehydrogenase (Plasmodium falciparum (isolate CDC / Honduras)) (Q27743 whole entry, looked up): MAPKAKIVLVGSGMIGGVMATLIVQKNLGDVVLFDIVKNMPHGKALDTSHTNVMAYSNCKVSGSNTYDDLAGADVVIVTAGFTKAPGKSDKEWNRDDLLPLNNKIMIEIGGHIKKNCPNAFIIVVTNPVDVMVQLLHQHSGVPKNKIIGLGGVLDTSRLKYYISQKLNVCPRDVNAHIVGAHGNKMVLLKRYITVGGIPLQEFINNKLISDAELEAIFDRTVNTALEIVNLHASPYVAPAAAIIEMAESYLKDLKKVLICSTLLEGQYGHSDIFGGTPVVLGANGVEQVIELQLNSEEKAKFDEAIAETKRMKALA
Chain of Protein kinase 7 (PK7), Plasmodium falciparum 3D7 (PF3D7_0213400) (Q7YTF7 1-343): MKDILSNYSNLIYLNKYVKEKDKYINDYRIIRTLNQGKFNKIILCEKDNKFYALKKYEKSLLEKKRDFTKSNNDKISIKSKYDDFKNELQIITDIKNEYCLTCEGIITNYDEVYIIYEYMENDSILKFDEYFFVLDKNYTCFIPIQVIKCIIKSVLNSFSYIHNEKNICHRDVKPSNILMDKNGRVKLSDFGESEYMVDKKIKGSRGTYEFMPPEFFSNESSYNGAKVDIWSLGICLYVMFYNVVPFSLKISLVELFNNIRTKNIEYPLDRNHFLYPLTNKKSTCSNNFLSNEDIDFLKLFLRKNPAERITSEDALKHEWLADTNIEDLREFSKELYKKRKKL

Turning to `CO/C(=C\C=C\c1cc2cc(Cl)c(Cl)cc2[nH]1)C(=O)NCCCN1CCCC[C@@H]1C`, the figures for the growth inhibition in test [1] and in test [4] were 83% (active) and 99% (active), respectively. In addition, the inhibition was 33% in test [2] and 1% in test [3]. For the same compound, the outcome in test [5], in test [6], in test [7] and in test [8] was inactive.
As to `O=C(c1cc(-c2ccccc2)n[nH]1)N1CCN(S(=O)(=O)c2ccc(Cl)s2)CC1`, the growth inhibition in test [1] was 81% (active); in test [4], 88% (active). The values for the inhibition in test [2] and in test [3] were 9% and 1%, respectively. Further, the outcome in test [5], in test [6], in test [7] and in test [8] was inactive.
Turning to `O=C(/C=C/c1ccc(Cl)c(Cl)c1)NCCCCCN1CCCN(C(=O)Nc2cc(F)cc(F)c2)CC1`, the growth inhibition is 1% in test [1] and 94% (active) in test [4]. The inhibition was 4% in test [2] and 0% in test [3]. Moreover, the outcome in test [5], in test [6], in test [7] and in test [8] was inactive.
For `CN1CCOc2ccc(Nc3nnc(-c4cccc(-c5cccnc5)c4)o3)cc2C1`, the growth inhibition in test [1] and in test [4] was 100% (active) throughout. Further, the inhibition in test [2] is -4%; in test [3], -1%. The outcome in test [5], in test [6], in test [7] and in test [8] was inactive.
As to `CC(C)CNCc1cccc(-c2ccccc2CNC2CCN(Cc3ccccc3)CC2)c1`, the growth inhibition was 39% in test [1] and 100% (active) in test [4]. Besides, the inhibition in test [2] was 25%; in test [3], -6%. Also, the outcome in test [5], in test [6], in test [7] and in test [8] was inactive.
As to `CCNc1cc(C(=O)N[C@@H](Cc2ccccc2)[C@H](O)CNCCCc2ccc(OC)cc2)cc(N2CCCC2=O)c1`, the growth inhibition is 96% (active) in test [1] and 99% (active) in test [4]. The results for the inhibition in test [2] and in test [3] were 4% and 2%, respectively. The outcome in test [5], in test [6], in test [7] and in test [8] was inactive.
As to `Cc1[nH]n(-c2cccc(Cl)c2)c(=O)c1-c1ccc(Cl)cc1`, the growth inhibition in test [1] was 41%; in test [4] it was 99% (active). Further, the results for the inhibition in test [2] and in test [3] were 0% and -8%, respectively. In addition, the result in test [5], in test [6], in test [7] and in test [8] was inactive.
As for `CCCCCC(C)NC[C@@H](O)[C@H](Cc1ccccc1)NC(=O)c1cc(NCC)cc(N2CCCCS2(=O)=O)c1` (stereo not given in full), the growth inhibition in test [1] is 79% (active); in test [4] it was 98% (active). The figures for the inhibition in test [2] and in test [3] were 3% and 0%, respectively. Besides, the outcome in test [5], in test [6], in test [7] and in test [8] was inactive.
For `Cc1ccc(NC(=O)c2cccc(CN3CCCN(CC4CCCCC4)CC3)c2)cc1F`, the growth inhibition in test [1] was 42%; in test [4], 85% (active). For the same compound, the results for the inhibition in test [2] and in test [3] were 22% and -2%, respectively. The result in test [5], in test [6], in test [7] and in test [8] was inactive.
`CC(C)(C)NCCN(Cc1ccc(-c2ccc(C(F)(F)F)cc2)cc1)C(=O)Cn1c(SCc2ccc(F)cc2)nc(=O)c2c1CCC2`: the growth inhibition in test [1] was 84% (active); in test [4], 97% (active). Besides, the inhibition in test [2] is 64% (active); in test [3] it was 0%. For the same compound, the outcome in test [5], in test [6], in test [7] and in test [8] was inactive.
As for `CCOc1ccc(-c2n[nH]c(C(F)(F)F)c2-c2ccccc2OC)c(O)c1`, the growth inhibition in test [1] was 12%; in test [4], 86% (active). Also, the inhibition in test [2] was 22%; in test [3], -5%. The result in test [5], in test [6], in test [7] and in test [8] was inactive.
Take `NC1=NC2(CCCCC2)N(OCCCCCCc2ccccc2)C(N)=N1`: the growth inhibition in test [1] was 69% (active); in test [4], 100% (active). Also, the figures for the inhibition in test [2] and in test [3] were 73% (active) and -2%, respectively. The outcome in test [5], in test [6], in test [7] and in test [8] was inactive.
Regarding `Clc1cc(Nc2ccnc3ccc(Br)cc23)ccc1Oc1ccc2ccccc2c1Cl`, the growth inhibition was 93% (active) in test [1] and 100% (active) in test [4]. In addition, the inhibition is 5% in test [2] and -5% in test [3]. Also, the result in test [5], in test [6], in test [7] and in test [8] was inactive.
Take `CC1(C)Cc2c(oc3ncn(CCn4cnc5oc6c(c5c4=N)CC(C)(C)SC6)c(=N)c23)CS1`: the growth inhibition in test [1] is 93% (active); in test [4], 98% (active). In addition, the inhibition in test [2] was -11%; in test [3] it was 0%. Also, the outcome in test [5], in test [6], in test [7] and in test [8] was inactive.
On to `Cc1ccc(-c2cc(C(=O)Nc3ccc(S(=O)(=O)N4CCOCC4)cc3)[nH]n2)c(O)c1C`, for which the growth inhibition in test [1] was 45%; in test [4], 91% (active). The values for the inhibition in test [2] and in test [3] were 18% and -5%, respectively. In addition, the outcome in test [5], in test [6], in test [7] and in test [8] was inactive.
With `O=C(Nc1ccc(-c2ccc(-c3nc4ccc(C(F)(F)F)cc4[nH]3)s2)cc1)c1cnc[nH]1`, the growth inhibition was 61% (active) in test [1] and 92% (active) in test [4]. Besides, the results for the inhibition in test [2] and in test [3] were 66% (active) and 5%, respectively. Besides, the result in test [5], in test [6], in test [7] and in test [8] was inactive.
For `O=C(/C=C/c1ccc(-c2nc3cc(F)c(F)cc3[nH]2)cc1)NCc1ccc(Cl)c(Cl)c1`, the growth inhibition in test [1] was 24%; in test [4], 100% (active). Further, the inhibition in test [2] is 14%; in test [3], 4%. Further, the result in test [5], in test [6], in test [7] and in test [8] was inactive.
For the compound `CCCCCOc1ccc(N2C(N)=NC(N)=NC2(C)C)cc1`, the growth inhibition in test [1] is -4%; in test [4], 97% (active). The inhibition in test [2] is 24%; in test [3] it was -4%. Besides, the result in test [5], in test [6], in test [7] and in test [8] was inactive.
As for `CC1CCC(C[C@@H](C(=O)N[C@H](C(=O)Nc2nccs2)[C@@H](C)O)[C@H](CCC(F)(F)F)N(O)C=O)CC1` (stereo not given in full), the results for the growth inhibition in test [1] and in test [4] were 94% (active) and 95% (active), respectively. For the same compound, the inhibition in test [2] was -8%; in test [3], 3%. The result in test [5], in test [6], in test [7] and in test [8] was inactive.
As to `O=C(/C=C/c1ccc(Cl)c(Cl)c1)NCCCCCN1CCCC(CNC(=O)c2sc3ccccc3c2Cl)C1` (stereo not given), the growth inhibition in test [1] is -3%; in test [4], 98% (active). Also, the inhibition is 42% in test [2] and 4% in test [3]. For the same compound, the outcome in test [5], in test [6], in test [7] and in test [8] was inactive.

These data come from PubChem BioAssay.
